Results published in PubChem BioAssay (Tox21).
Where “and” joins values, the source holds several entries; their conditions need not be identical. Equal values may be shown once. Results filed as inconclusive are left out. Where a call stands in place of a potency, no number is given. Some structures have more than one record in an assay (separate samples or runs), and their calls can disagree. Calls of active or inactive are those of the source. The call rests on the fitted dose curve; in most records, active means well fitted curve in the direction sought with a large enough effect in the repeat runs; inconclusive means weak or mixed curves; inactive means no such curve, though single readings can be large; an effect the other way counts as inactive or inconclusive.

Tests used:
[1] = A CellTox Green Cytotoxicity Assay to monitor cytotoxicity in HEK293 cells - 24 hour (AID 1224875); conditions: CellTox Green fluorescence; series mostly up to 76.8 µM; further: nearly all actives have a fitted effect of over 45% in size; further: potency means the concentration at half of the fitted maximal effect
How it was run: (§1)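 HEK293 cells, 600/well, were preincubated 5 hours and then exposed to compounds at 37 C for up to 40 hours. A cell-impermeant cyanine dye staining dead-cell DNA was read by fluorescence at 0, 8, 16, 24, 32 and 40 h time points.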

[2] = A CellTox Green Cytotoxicity Assay to monitor cytotoxicity in HepG2 cells - 16 hour (AID 1224876); conditions: CellTox Green fluorescence; series mostly up to 76.8 µM; further: nearly all actives have a fitted effect of over 45% in size; further: potency means the concentration at half of the fitted maximal effect
How it was run: (§2)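 HepG2 cells, 600/well, preincubated 5 h with CellTox Green dye, then exposed to Tox21 compounds in DMSO at 37 C for up to 40 h. Dead-cell DNA fluorescence read at the indicated time point.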

[3] = qHTS RealTime-Glo MT Cell Viability Assay in HepG2 cells - 32 hour (AID 1224877); conditions: RealTime-Glo luminescence; series mostly up to 76.8 µM; further: nearly all actives have a fitted effect of over 55% in size; further: potency means the concentration at half of the fitted maximal effect
How it was run: (§3)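 Viability was tracked continuously by NanoLuc luminescence from prosubstrate reduced by living HepG2 cells, at successive time points over 40 h of compound exposure. Cells with reagent were preincubated 5 h at 37 °C before compound addition.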

[4] = A CellTox Green Cytotoxicity Assay to monitor cytotoxicity in HepG2 cells - 24 hour (AID 1224878); conditions: CellTox Green fluorescence; series mostly up to 76.8 µM; further: nearly all actives have a fitted effect of over 45% in size; further: potency means the concentration at half of the fitted maximal effect
How it was run: as §2

[5] = A CellTox Green Cytotoxicity Assay to monitor cytotoxicity in HepG2 cells - 40 hour (AID 1224879); conditions: CellTox Green fluorescence; series mostly up to 76.8 µM; further: nearly all actives have a fitted effect of over 40% in size; further: potency means the concentration at half of the fitted maximal effect
How it was run: as §2

[6] = qHTS RealTime-Glo MT Cell Viability Assay in HEK293 cells - 0 hour (AID 1224880); conditions: RealTime-Glo luminescence; series mostly up to 76.8 µM; further: top concentration of the series differs between compounds; nearly all actives have a fitted effect of over 45% in size
How it was run: (§4)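 600 cells/well were plated with the nonlytic NanoLuc/prosubstrate reagent, pre-incubated 5 h, then given 23 nL of compound in DMSO. Incubation at 37 C for 40 h, with luminescence from viable-cell-reduced substrate read repeatedly from 0 h.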

[7] = A CellTox Green Cytotoxicity Assay to monitor cytotoxicity in HEK293 cells - 32 hour (AID 1224881); conditions: CellTox Green fluorescence; series mostly up to 76.8 µM; further: nearly all actives have a fitted effect of over 40% in size; further: potency means the concentration at half of the fitted maximal effect
How it was run: as §1

[8] = A CellTox Green Cytotoxicity Assay to monitor cytotoxicity in HepG2 cells - 0 hour (AID 1224882); conditions: CellTox Green fluorescence; series mostly up to 76.8 µM; further: nearly all actives have a fitted effect of over 35% in size; further: potency means the concentration at half of the fitted maximal effect
How it was run: as §2

[9] = A CellTox Green Cytotoxicity Assay to monitor cytotoxicity in HepG2 cells - 32 hour (AID 1224883); conditions: CellTox Green fluorescence; series mostly up to 76.8 µM; further: nearly all actives have a fitted effect of over 50% in size; further: potency means the concentration at half of the fitted maximal effect
How it was run: as §2

[10] = A CellTox Green Cytotoxicity Assay to monitor cytotoxicity in HEK293 cells - 8 hour (AID 1224884); conditions: CellTox Green fluorescence; series mostly up to 76.8 µM; further: nearly all actives have a fitted effect of over 35% in size; further: potency means the concentration at half of the fitted maximal effect
How it was run: as §1

[11] = qHTS RealTime-Glo MT Cell Viability Assay in HepG2 cells - 16 hour (AID 1224885); conditions: RealTime-Glo luminescence; series mostly up to 76.8 µM; further: nearly all actives have a fitted effect of over 50% in size; further: potency means the concentration at half of the fitted maximal effect
How it was run: as §3

[12] = qHTS RealTime-Glo MT Cell Viability Assay in HEK293 cells - 24 hour (AID 1224886); conditions: RealTime-Glo luminescence; series mostly up to 76.8 µM; further: nearly all actives have a fitted effect of over 50% in size; further: potency means the concentration at half of the fitted maximal effect
How it was run: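 Viability tracked continuously by luminescence as live cells reduce a prosubstrate for NanoLuc; HEK293 cells preincubated 5 h, compound-treated at 37 C, and read at 0, 8, 16, 24, 32 and 40 h.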

[13] = qHTS RealTime-Glo MT Cell Viability Assay in HEK293 cells - 8 hour (AID 1224887); conditions: RealTime-Glo luminescence; series mostly up to 76.8 µM; further: nearly all actives have a fitted effect of over 50% in size; further: potency means the concentration at half of the fitted maximal effect
How it was run: as §4

[14] = A CellTox Green Cytotoxicity Assay to monitor cytotoxicity in HEK293 cells - 16 hour (AID 1224888); conditions: CellTox Green fluorescence; series mostly up to 76.8 µM; further: nearly all actives have a fitted effect of over 35% in size; further: potency means the concentration at half of the fitted maximal effect
How it was run: as §1

[15] = qHTS RealTime-Glo MT Cell Viability Assay in HepG2 cells - 0 hour (AID 1224889); conditions: RealTime-Glo luminescence; series mostly up to 76.8 µM; further: nearly all actives have a fitted effect of over 50% in size
How it was run: as §3

[16] = A CellTox Green Cytotoxicity Assay to monitor cytotoxicity in HepG2 cells - 8 hour (AID 1224890); conditions: CellTox Green fluorescence; series mostly up to 76.8 µM; further: nearly all actives have a fitted effect of over 45% in size; further: potency means the concentration at half of the fitted maximal effect
How it was run: as §2

[17] = qHTS assay to identify small molecule antagonists of the androgen receptor (AR) signaling pathway using the MDA cell line in the presence of 0.5 nM R1881 - cell viability counter screen (AID 1259242); conditions: MDA-kb2 viability, CellTiter-Fluor protease fluorescence, 16 h; series mostly up to 92.4 µM; further: nearly all actives have a fitted effect of over 45% in size; further: potency means the concentration at half of the fitted maximal effect
How it was run: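 MDA-kb2 cells (MMTV-luciferase, AR/GR responsive) were treated with compounds plus 0.5 nM R1881 (final) for 16 hr at 37C, 0% CO2. Viability was then read in the same wells as live-cell protease fluorescence (CellTiter-Fluor, 30 min).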

[18] = molecular target: Estrogen receptor (Homo sapiens) (UniProt P03372); assay: qHTS assay to identify small molecule antagonists of the estrogen receptor alpha (ER-alpha) signaling pathway using the BG1 cell line in the presence of 0.1 nM 17-beta-estradiol (AID 1259244); conditions: VM7Luc4E2 (BG1) ERE-luciferase, antagonist mode, 0.1 nM E2, 22 h; series mostly up to 92.4 µM; further: nearly all actives have a fitted effect of over 50% in size; further: potency means the concentration at half of the fitted maximal effect
Sequence of Estrogen receptor (Homo sapiens) (P03372 whole entry, looked up): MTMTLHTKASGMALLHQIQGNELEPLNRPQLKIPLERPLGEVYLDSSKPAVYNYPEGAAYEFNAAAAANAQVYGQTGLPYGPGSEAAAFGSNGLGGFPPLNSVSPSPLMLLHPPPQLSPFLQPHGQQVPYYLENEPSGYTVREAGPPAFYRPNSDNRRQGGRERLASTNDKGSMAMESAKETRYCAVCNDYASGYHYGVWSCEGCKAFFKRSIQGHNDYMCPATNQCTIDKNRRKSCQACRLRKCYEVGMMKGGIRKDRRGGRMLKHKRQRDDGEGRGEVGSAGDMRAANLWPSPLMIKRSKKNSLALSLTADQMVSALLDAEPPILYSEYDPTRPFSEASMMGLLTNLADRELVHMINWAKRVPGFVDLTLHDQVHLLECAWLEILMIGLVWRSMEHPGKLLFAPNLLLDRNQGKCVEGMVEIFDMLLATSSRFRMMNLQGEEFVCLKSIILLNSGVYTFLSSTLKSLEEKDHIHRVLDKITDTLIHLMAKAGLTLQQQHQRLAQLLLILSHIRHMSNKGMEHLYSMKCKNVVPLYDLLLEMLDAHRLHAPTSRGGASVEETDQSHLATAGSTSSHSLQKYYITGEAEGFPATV
How it was run: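 VM7Luc4E2 cells (endogenous full-length ER-alpha, 4×ERE-luciferase), kept 5 days in phenol red-free, charcoal-stripped FBS medium; 4,000 cells/well. Compounds added with 0.1 nM (final) 17beta-estradiol, 22 hr at 37C; luminescence read with ONE-Glo after 30 min.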

[19] = molecular target: Androgen receptor (Homo sapiens) (UniProt P10275); assay: qHTS assay to identify small molecule antagonists of the androgen receptor (AR) signaling pathway using the MDA cell line in the presence of 0.5 nM R1881 (AID 1259243); conditions: MDA-kb2 MMTV-luciferase, R1881 0.5 nM, 16 h; series mostly up to 92.4 µM
Sequence of Androgen receptor (Homo sapiens) (P10275 whole entry, looked up): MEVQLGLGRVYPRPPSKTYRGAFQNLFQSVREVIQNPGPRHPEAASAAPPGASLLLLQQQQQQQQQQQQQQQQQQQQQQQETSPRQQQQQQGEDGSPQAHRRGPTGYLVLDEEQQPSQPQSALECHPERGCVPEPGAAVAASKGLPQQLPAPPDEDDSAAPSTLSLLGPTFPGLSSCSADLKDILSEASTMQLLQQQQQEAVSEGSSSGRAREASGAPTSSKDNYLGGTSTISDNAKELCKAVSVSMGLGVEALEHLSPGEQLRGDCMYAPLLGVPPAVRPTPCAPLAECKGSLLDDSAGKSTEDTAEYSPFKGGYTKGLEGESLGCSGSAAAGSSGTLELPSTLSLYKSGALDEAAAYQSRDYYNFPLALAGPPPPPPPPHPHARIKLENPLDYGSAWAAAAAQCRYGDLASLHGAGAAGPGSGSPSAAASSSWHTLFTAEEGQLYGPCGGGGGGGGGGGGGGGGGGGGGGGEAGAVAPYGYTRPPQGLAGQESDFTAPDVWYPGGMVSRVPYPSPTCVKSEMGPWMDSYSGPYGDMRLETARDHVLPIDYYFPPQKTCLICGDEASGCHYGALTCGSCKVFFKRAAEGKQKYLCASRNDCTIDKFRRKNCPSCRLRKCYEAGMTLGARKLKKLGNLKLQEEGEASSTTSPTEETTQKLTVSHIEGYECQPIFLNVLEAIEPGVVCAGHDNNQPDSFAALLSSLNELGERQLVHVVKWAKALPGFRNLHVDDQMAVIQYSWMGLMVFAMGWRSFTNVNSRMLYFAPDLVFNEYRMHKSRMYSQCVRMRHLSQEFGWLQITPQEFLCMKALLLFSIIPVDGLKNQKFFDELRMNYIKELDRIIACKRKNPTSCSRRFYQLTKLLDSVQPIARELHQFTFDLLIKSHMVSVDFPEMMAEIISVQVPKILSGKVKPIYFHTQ
How it was run: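 MDA-kb2 cells (MMTV-luciferase, responsive to AR and GR) at 3,000/well, rested 5 h at 37C, 0% CO2, then given compounds plus 0.5 nM R1881 (final) for 16 hr. Luciferase read with ONE-Glo after 30 min at room temperature.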

SMILES	Potency [1]	Potency [2]	Potency [3]	Potency [4]	Potency [5]	outcome [6]	Potency [7]	Potency [8]	Potency [9]	Potency [10]	Potency [11]	Potency [12]	Potency [13]	Potency [14]	Potency [15]	Potency [16]	Potency [17]	Potency [18]	Potency [19]
CCNc1nc(Cl)nc(NCC)n1	inactive	inactive	inactive	inactive	inactive	inactive	inactive	inactive	inactive	inactive	inactive	inactive	inactive	inactive	inactive	inactive	inactive	inactive	
CC(Cl)(Cl)C(=O)O	inactive	inactive	inactive	inactive	inactive	inactive	inactive	inactive	inactive	inactive	inactive	inactive	inactive	inactive	inactive	inactive	inactive	inactive	
O=P1(N(CCCl)CCCl)NCCCO1 (stereo not given)	inactive	inactive	inactive	inactive	inactive	inactive	inactive	inactive	inactive	inactive	inactive	inactive	inactive	inactive	inactive	inactive	inactive	inactive	
Nc1ccc(-c2ccc(N)c(Cl)c2)cc1Cl		inactive and 43.6 µM (active)	inactive and 49 µM (active)	inactive and 27.5 µM (active)	15.6 µM (active) and 12.9 µM (active) and 27.5 µM (active)	inactive	inactive and 49 µM (active)	inactive and 43.6 µM (active)	17.5 µM (active) and 14.4 µM (active) and 27.5 µM (active)	inactive and 49 µM (active)	inactive and 49 µM (active)	15.6 µM (active) and 24.5 µM (active)	24.5 µM (active)		inactive	inactive and 43.6 µM (active)	inactive	48.6 µM (active)	
Cc1cc(-c2ccc(N)c(C)c2)ccc1N	inactive	inactive	inactive	inactive and 43.6 µM (active)	inactive and 43.6 µM (active)	inactive	inactive	inactive	inactive and 43.6 µM (active)	inactive	inactive	inactive	inactive	inactive	inactive	inactive	inactive	34.4 µM (active)	
CC[n+]1ccccc1	inactive	inactive	inactive and 49.1 µM (active)	inactive	inactive	inactive	inactive	inactive	inactive	inactive	inactive	inactive	inactive	inactive	inactive	inactive	inactive and 30.4 µM (active)		
CC(=O)[O][Hg][c]1ccccc1	863 nM (active) and 1.38 µM (active) and 1.07 µM (active)	1.72 µM (active) and 2.45 µM (active) and 1.51 µM (active)	1.72 µM (active) and 1.95 µM (active) and 1.07 µM (active)	1.93 µM (active) and 2.45 µM (active) and 1.34 µM (active)	1.22 µM (active) and 1.95 µM (active) and 1.07 µM (active)	inactive	611 nM (active) and 977 nM (active) and 213 nM (active)	inactive	1.53 µM (active) and 1.95 µM (active) and 1.07 µM (active)	inactive	1.72 µM (active) and 1.74 µM (active) and 1.07 µM (active)	344 nM (active) and 1.1 µM (active) and 239 nM (active)	433 nM (active) and 1.55 µM (active) and 425 nM (active)	1.9 µM (active)	inactive	2.73 µM (active) and 2.19 µM (active) and 1.2 µM (active)	1.92 µM (active) and 6.11 µM (active) and 2.66 µM (active)	2.71 µM (active) and 6.86 µM (active) and 8.41 µM (active)	606 nM (active) and 2.43 µM (active) and 1.19 µM (active)
CCCC[n+]1ccccc1	inactive	inactive	inactive	inactive	inactive	inactive	inactive	inactive	inactive	inactive	inactive	inactive	inactive	inactive	inactive	inactive	inactive		
C[N+](C)(C)Cc1ccccc1	inactive	inactive	inactive	inactive	inactive	inactive	inactive	inactive	inactive	inactive	inactive	inactive	inactive	inactive	inactive	inactive	inactive	inactive	
CN(C)[C@@H]1C(=O)C(C(N)=O)=C(O)[C@@]2(O)C(=O)C3=C(O)c4c(O)cccc4[C@@](C)(O)[C@H]3[C@H](O)[C@@H]12	inactive	inactive	inactive	inactive	inactive	inactive	inactive	inactive	inactive	inactive	inactive	inactive	inactive	inactive	inactive	inactive	inactive		
O=c1[nH]c(=O)n(Cl)c(=O)n1Cl	inactive	inactive	inactive	inactive	inactive	inactive	inactive	inactive	inactive	inactive	inactive	inactive	inactive	inactive	inactive	inactive	inactive		
CCCC[n+]1cccc(C)c1	inactive	inactive	inactive and 55.7 µM (active)	inactive	inactive	inactive	inactive	inactive	inactive	inactive	inactive	inactive	inactive	inactive	inactive	inactive	inactive		
